Reference: PMC7862700, “An all-to-all approach to the identification of sequence-specific readers for epigenetic DNA modifications on cytosine”

Legend:
Assay in all cases: DAPPL (digital affinity profiling via proximity ligation, sequencing); 10 mM Tris-HCl pH 7.5, 50 mM NaCl, 1 mM DTT, 4% glycerol, room temperature, 30 min; GST-TFs on glutathione beads, 16-mer random dsDNA library, 0.1% formaldehyde crosslink after washing; high values mean tight binding
Conditions in all cases: protein: recombinant; tags: N-terminal GST; dsDNA, one strand shown
ERF = target: T1, ERF (Homo sapiens, UniProt P50548 1-548)
T1 sequence: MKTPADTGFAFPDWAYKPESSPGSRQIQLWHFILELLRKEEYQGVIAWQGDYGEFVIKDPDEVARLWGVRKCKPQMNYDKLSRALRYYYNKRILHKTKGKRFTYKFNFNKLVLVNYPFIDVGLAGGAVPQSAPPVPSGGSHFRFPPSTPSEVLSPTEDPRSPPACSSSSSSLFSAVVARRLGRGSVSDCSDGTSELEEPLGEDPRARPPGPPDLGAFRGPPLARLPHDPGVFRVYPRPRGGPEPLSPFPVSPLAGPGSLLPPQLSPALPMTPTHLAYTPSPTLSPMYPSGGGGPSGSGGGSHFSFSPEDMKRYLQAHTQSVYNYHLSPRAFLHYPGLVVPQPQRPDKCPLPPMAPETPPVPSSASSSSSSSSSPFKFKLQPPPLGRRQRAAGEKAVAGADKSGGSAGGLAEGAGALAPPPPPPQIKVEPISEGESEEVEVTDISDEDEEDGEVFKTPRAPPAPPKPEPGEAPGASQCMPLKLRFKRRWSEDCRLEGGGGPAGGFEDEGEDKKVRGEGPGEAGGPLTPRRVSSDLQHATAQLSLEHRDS
Outline: (§1)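 Sequencing on an Illumina NextSeq500 followed washing, crosslinking with 0.1% formaldehyde, proximity ligation (BsaI/T4 ligase, 1 h, 37 °C) and PCR amplification of pools that had been incubated for 30 min at room temperature with 200 nmole of a random double-stranded 16-mer DNA library in Tris/NaCl/DTT/glycerol buffer. Each pool held DNA-barcoded human transcription factors, expressed in yeast as GST fusions and captured on glutathione beads, plus a tag-only sample. Binding signal is a hexamer's read frequency for a factor divided by its frequency in the tag-only sample.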

ETV3L = target: T2, ETV3L (Homo sapiens, UniProt Q6ZN32 1-361)
T2 sequence: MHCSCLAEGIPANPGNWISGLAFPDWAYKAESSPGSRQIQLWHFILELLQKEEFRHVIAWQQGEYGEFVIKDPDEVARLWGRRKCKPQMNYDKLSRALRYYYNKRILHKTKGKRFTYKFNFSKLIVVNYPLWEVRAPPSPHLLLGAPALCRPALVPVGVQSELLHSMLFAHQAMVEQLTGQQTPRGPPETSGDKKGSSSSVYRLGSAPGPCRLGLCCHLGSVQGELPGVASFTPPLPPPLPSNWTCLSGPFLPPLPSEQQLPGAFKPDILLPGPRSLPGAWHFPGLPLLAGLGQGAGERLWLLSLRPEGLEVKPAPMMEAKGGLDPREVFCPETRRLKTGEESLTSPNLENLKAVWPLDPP
Outline: as §1

ETS2 = target: T3, ETS2 (Homo sapiens, UniProt P15036 1-469)
T3 sequence: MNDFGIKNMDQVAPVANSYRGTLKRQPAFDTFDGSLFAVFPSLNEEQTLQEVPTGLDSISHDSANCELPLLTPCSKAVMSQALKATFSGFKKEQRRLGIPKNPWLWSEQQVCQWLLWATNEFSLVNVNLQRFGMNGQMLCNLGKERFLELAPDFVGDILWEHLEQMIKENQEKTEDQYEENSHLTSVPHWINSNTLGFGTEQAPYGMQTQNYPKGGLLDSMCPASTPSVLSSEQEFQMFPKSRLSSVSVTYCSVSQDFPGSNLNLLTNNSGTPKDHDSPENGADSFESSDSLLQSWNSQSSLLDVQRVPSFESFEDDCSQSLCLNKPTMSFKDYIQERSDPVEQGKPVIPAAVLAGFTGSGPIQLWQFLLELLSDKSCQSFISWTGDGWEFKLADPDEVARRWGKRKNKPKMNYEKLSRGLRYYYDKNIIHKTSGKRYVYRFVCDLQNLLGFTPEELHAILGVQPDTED
Outline: as §1

SPDEF = target: T4, SPDEF (Homo sapiens, UniProt O95238 1-335)
T4 sequence: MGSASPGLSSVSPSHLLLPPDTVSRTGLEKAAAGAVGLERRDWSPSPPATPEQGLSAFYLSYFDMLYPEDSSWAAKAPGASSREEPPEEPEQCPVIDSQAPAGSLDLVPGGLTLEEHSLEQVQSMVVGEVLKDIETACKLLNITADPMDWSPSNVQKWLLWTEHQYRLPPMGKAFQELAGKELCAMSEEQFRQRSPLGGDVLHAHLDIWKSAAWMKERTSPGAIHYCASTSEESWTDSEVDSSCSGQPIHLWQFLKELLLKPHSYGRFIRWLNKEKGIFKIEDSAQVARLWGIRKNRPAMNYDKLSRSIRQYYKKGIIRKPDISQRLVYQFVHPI
Outline: as §1

ETV7 = target: T5, ETV7 (Homo sapiens, UniProt Q9Y603 1-341)
T5 sequence: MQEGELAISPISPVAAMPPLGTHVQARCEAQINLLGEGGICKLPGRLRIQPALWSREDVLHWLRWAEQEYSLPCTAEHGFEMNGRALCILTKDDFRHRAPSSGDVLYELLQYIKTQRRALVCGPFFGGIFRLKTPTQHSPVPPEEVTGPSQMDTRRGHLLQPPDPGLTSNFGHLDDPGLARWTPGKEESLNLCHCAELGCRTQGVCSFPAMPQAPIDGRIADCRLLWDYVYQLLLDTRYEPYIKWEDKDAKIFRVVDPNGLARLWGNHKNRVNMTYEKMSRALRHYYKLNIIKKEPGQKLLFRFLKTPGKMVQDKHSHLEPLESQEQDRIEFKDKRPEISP
Outline: as §1

ELF5 = target: T6, ELF5 (Homo sapiens, UniProt Q9UKW6-2 1-255)
T6 sequence: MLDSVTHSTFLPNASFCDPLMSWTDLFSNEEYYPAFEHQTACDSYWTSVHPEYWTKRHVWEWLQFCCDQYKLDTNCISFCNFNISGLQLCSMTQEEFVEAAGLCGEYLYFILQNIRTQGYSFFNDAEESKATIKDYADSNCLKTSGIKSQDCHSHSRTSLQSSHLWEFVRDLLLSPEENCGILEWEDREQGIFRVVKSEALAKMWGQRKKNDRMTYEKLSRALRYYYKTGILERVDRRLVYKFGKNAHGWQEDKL
Outline: as §1

ETV3 = target: T7, ETV3 (Homo sapiens, UniProt P41162-2 1-143)
T7 sequence: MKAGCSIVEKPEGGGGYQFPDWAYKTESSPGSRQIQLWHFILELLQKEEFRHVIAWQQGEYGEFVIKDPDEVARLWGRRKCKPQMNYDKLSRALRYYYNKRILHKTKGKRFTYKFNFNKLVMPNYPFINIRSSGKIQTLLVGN
Outline: as §1

ETV6 = ETV6 (Homo sapiens, UniProt P41212 1-452)
Outline: as §1

ETV6, sequence (P41212 whole entry): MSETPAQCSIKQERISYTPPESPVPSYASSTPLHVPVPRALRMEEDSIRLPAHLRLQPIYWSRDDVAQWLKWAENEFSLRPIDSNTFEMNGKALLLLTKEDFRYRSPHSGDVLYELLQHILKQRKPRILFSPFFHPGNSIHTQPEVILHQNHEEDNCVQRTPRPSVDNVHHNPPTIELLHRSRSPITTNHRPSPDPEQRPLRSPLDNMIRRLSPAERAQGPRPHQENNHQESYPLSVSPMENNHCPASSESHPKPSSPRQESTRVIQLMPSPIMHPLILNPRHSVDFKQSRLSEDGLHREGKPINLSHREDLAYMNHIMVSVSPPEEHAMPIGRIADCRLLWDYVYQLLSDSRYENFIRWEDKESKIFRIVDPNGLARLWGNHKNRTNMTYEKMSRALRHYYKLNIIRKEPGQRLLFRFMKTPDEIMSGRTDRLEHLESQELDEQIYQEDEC

Sequence	binding signal (ERF)	binding signal (ETV3L)	binding signal (ETS2)	binding signal (SPDEF)	binding signal (ETV7)	binding signal (ELF5)	binding signal (ETV3)	binding signal (ETV6)
TTAAGT	1.12 fold enrichment (6-mer frequency, TF over GST control)	1.15 fold enrichment (6-mer frequency, TF over GST control)	1.16 fold enrichment (6-mer frequency, TF over GST control)	1.31 fold enrichment (6-mer frequency, TF over GST control)	1.19 fold enrichment (6-mer frequency, TF over GST control)	1.12 fold enrichment (6-mer frequency, TF over GST control)	1.12 fold enrichment (6-mer frequency, TF over GST control)	1.19 fold enrichment (6-mer frequency, TF over GST control)
GGTAAT	1.13 fold enrichment (6-mer frequency, TF over GST control)	1.06 fold enrichment (6-mer frequency, TF over GST control)	1.08 fold enrichment (6-mer frequency, TF over GST control)	1.11 fold enrichment (6-mer frequency, TF over GST control)	1.14 fold enrichment (6-mer frequency, TF over GST control)	1.16 fold enrichment (6-mer frequency, TF over GST control)	1.06 fold enrichment (6-mer frequency, TF over GST control)	1.16 fold enrichment (6-mer frequency, TF over GST control)
TCTGTG	1.15 fold enrichment (6-mer frequency, TF over GST control)	1.2 fold enrichment (6-mer frequency, TF over GST control)	1.13 fold enrichment (6-mer frequency, TF over GST control)	1.06 fold enrichment (6-mer frequency, TF over GST control)	1.26 fold enrichment (6-mer frequency, TF over GST control)	1.04 fold enrichment (6-mer frequency, TF over GST control)	1.04 fold enrichment (6-mer frequency, TF over GST control)	1.07 fold enrichment (6-mer frequency, TF over GST control)
ATCACT	1.16 fold enrichment (6-mer frequency, TF over GST control)	1.16 fold enrichment (6-mer frequency, TF over GST control)	1.22 fold enrichment (6-mer frequency, TF over GST control)	1.22 fold enrichment (6-mer frequency, TF over GST control)	1.26 fold enrichment (6-mer frequency, TF over GST control)	1.27 fold enrichment (6-mer frequency, TF over GST control)	1.15 fold enrichment (6-mer frequency, TF over GST control)	1.28 fold enrichment (6-mer frequency, TF over GST control)
CGAATT	1.28 fold enrichment (6-mer frequency, TF over GST control)	1.28 fold enrichment (6-mer frequency, TF over GST control)	1.14 fold enrichment (6-mer frequency, TF over GST control)	1.28 fold enrichment (6-mer frequency, TF over GST control)	1.31 fold enrichment (6-mer frequency, TF over GST control)	1.17 fold enrichment (6-mer frequency, TF over GST control)	1.22 fold enrichment (6-mer frequency, TF over GST control)	1.08 fold enrichment (6-mer frequency, TF over GST control)
CTGATG	1.48 fold enrichment (6-mer frequency, TF over GST control)	1.53 fold enrichment (6-mer frequency, TF over GST control)	1.68 fold enrichment (6-mer frequency, TF over GST control)	1.5 fold enrichment (6-mer frequency, TF over GST control)	1.64 fold enrichment (6-mer frequency, TF over GST control)	1.64 fold enrichment (6-mer frequency, TF over GST control)	1.74 fold enrichment (6-mer frequency, TF over GST control)	1.72 fold enrichment (6-mer frequency, TF over GST control)
ACCGCC	1.21 fold enrichment (6-mer frequency, TF over GST control)	1.25 fold enrichment (6-mer frequency, TF over GST control)	1.24 fold enrichment (6-mer frequency, TF over GST control)	1.29 fold enrichment (6-mer frequency, TF over GST control)	1.21 fold enrichment (6-mer frequency, TF over GST control)	1.23 fold enrichment (6-mer frequency, TF over GST control)	1.44 fold enrichment (6-mer frequency, TF over GST control)	1.26 fold enrichment (6-mer frequency, TF over GST control)
